Laboratory results from PubChem BioAssay (NCATS).
Where “and” joins values, the source holds several entries; their conditions need not be identical. Equal entries are not always repeated. Inconclusive results are not listed. Calls of active or inactive are those of the source. Calls follow the shape of the dose curve; as a rule, active = well fitted curve in the direction sought with a large enough effect; inconclusive = small, poorly fitted or top-dose-only effect, or another doubt; inactive = no such curve, though single readings can be large or run the other way. Where a SMILES comes first, the peptide text is derived from it. [ ]: non-standard residue; d: D form. pGlu = O=C1CC[C@@H](C(=O)O)N1; Thz = O=C(O)[C@@H]1CSCN1

Assay: qHTS Assay for Identifying Gametocytocidal Compounds (AID 743244);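 as to max response: actives lower the fluorescent signal which means gametocytes are killed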
Conditions: P. falciparum 3D7 stage III-V gametocytes, alamarBlue, 72 h; max response: hits give low values
Text: Malaria cases and deaths have dropped 50% in 29 countries since 2000 due to the combined effects of long-lasting insecticidal bednets, indoor residual spraying, and artemisinin-based combination therapies (ACTs). This success has raised hopes for malaria eradication and consequently stimulated interest in developing new reagents that block gametocyte transmission such as novel and safe gametocytocidal drugs. However, previous drug development efforts have focused primarily on the asexual parasites that cause symptoms, but not malaria transmission. Consequently, patients can remain infectious for weeks after the clearance of asexual parasites and clinical symptoms. To be transmitted from person to person via a mosquito, the parasites must switch from asexual to sexual development and produce male and female gametocytes. Malaria gametocytes consist of five stages (I, II, III, IV and V). The late stage gametocytes (III, IV and V) are difficult to be cultured in vitro and the long lifespan of mature gametocytes allows them being transmitted from host to mosquitoes unless they are completely eliminated by gametocytocidal agents. To identify gametocytocidal compounds which are capable of killing late stage P. falciparum gametocytes, a high throughput gametocyte viability assay was employed. This assay uses oxidoreduction indicator, alamarBlue, as a general measure of metabolic activity of gametocytes. Within live cells, the nonfluorescent resazurin is reduced to resorufin, a bright red fluorescence dye. Fluorescence decreases upon treatment of gametocytocidal compounds. P. falciparum gametocyte (3D7 strain) was used in this study.
The 1536-well gametocycidal viability assay was based on the previous method of Tanaka et al. Stage III-V gametocytes were tested against three compound libraries, including 4265 compounds from NCGC pharmaceutical collection, 400 from Malaria Box library, and 550 from an internal collection of kinase inhibitors. Briefly, 2.5 ul/well incomplete medium was dispensed into each well of 1,536-well plates using the Multidrop Combi followed by 23 nl compound transferring using the NX-TR Pintool (WAKO Scientific Solutions, San Diego, CA). Then, 2.5 ul/well of gametocytes was dispensed with a seeding density of 20,000 cells/well using the Multidrop Combi. The assay plates were incubated for 72 h at 37C with 5% CO2. After addition of 5 ul/well of 2X AlamarBlue dye (Life Technologies, cat. no. DAL1100), the plates were incubated for 24 h at 37C with 5% CO2 and then were read in a fluorescence detection mode (Ex = 525 nm, Em = 598 nm) on a ViewLux plate reader (PerkinElmer).
% is scaled to controls: 0 for no effect and ±100 for the full control effect; potency is read from the fitted curve at half-maximal effect.

| Compound | max response | Potency |
| --- | --- | --- |
| CCOC(=O)c1ccccc1O | -3.35% (inactive) and 9.79% (inactive) | – |
| COc1ccccc1N1CCN(CCN(C(=O)c2ccc(I)cc2)c2ccccn2)CC1 | 4.76% (inactive) | – |
| Brc1c(Br)c(Br)c2n[nH]nc2c1Br | 10.7% (inactive) | – |
| COc1cc(NC(C)CCCN)c2ncccc2c1 (stereo not given) | – | 2.15 µM (active) |
| COc1cc(SC)ccc1C(=O)N1CCC(Cc2ccccc2)CC1 | 12.7% (inactive) | – |
| CNc1ncnc2c1ncn2[C@@H]1O[C@H](CO)[C@@H](O)[C@H]1O | 31.8% (inactive) | – |
| CCCCCCCCCCCCCCCC(=O)OC(C)C | 3.03% (inactive) | – |
| N#C/C(=C\c1ccc(O)c(O)c1)C(=O)NCCCc1ccccc1 | 8.54% (inactive) | – |
| C=C[C@@H]1CN2CC[C@@H]1C[C@H]2[C@H](O)c1ccnc2ccc(OC)cc12 | – | 0.296 µM (active) |
| Ic1ccc(N2CCN(Cc3c[nH]c4ncccc34)CC2)cc1 | 5.54% (inactive) | – |
| C[C@@H](CN1CCC(Cc2ccccc2)CC1)[C@@H](O)c1ccc(O)cc1 | 31% (inactive) | – |
| Nc1ncnc2c1ncn2[C@@H]1O[C@H](COP(=O)(O)CP(=O)(O)OP(=O)(O)O)[C@@H](O)[C@H]1O | 13.9% (inactive) | – |
| CSc1nc(N)c2ncn([C@@H]3O[C@H](COP(=O)(O)OP(=O)(O)OP(=O)(O)O)[C@@H](O)[C@H]3O)c2n1 | 11.9% (inactive) | – |
| C[S+](CC[C@H](N)C(=O)O)C[C@H]1O[C@@H](n2cnc3c(N)ncnc32)[C@H](O)[C@@H]1O (stereo not given in full) | 6.19% (inactive) and -10.1% (inactive) | – |
| NC[C@@H]1O[C@H](C23CC4CC(CC(C4)C2)C3)Cc2c1ccc(O)c2O | – | 1 µM (active) |
| NC(N)=NC(=O)c1nc(Cl)c(N2CCCCCC2)nc1N | – | 0.891 µM (active) |
| CC(C(=O)O)c1ccc(C(=O)c2ccccc2)s1 (stereo not given) | -0.0039% (inactive) | – |
| CCCCCCCC/C=C\CCCCCCCC(=O)NCCO | 8.34% (inactive) | – |
| Nc1nc2ccc([N+](=O)[O-])cc2s1 | 8.79% (inactive) | – |
| OCC1O[C@H]([S-])[C@H](O)[C@@H](O)[C@@H]1O.[Au+] (stereo not given in full) | – | 2.82 µM (active) |

| Compound | max response | Potency |
| --- | --- | --- |
| C=CCc1cccc(/C=N/NC(=O)CN2CCN(Cc3ccccc3)CC2)c1O | – | 29.6 µM (active) |
| CC(N)C(=O)OC(C)(C)Cc1ccc(Cl)cc1 (stereo not given) | 11% (inactive) and 11.7% (inactive) | – |
| COc1ccccc1N1CCN(CCCCNS(=O)(=O)c2cccc3c(N(C)C)cccc23)CC1 | 10.4% (inactive) | – |
| CC[C@H]1OC(=O)[C@H](C)[C@@H](O[C@H]2C[C@@](C)(OC)[C@@H](O)[C@H](C)O2)[C@H](C)[C@@H](O[C@@H]2O[C@H](C)C[C@H](N(C)C)[C@H]2O)[C@](C)(O)C[C@@H](C)C(=O)[C@H](C)[C@@H](O)[C@]1(C)O | 1.77% (inactive) and 0.604% (inactive) | – |
| NC(=O)C(c1ccccc1)(c1ccccc1)[C@@H]1CCN(CCc2ccc3c(c2)CCO3)C1 | -5.51% (inactive) | – |
| O=C(O)COc1ccc(C(=O)c2cccs2)c(Cl)c1Cl | -3.69% (inactive) and 20.3% (inactive) | – |
| CN1C2CC(OC(=O)[C@H](CO)c3ccccc3)CC1C1OC12 (stereo not given in full) | 21.9% (inactive) | – |
| CCCCCCCCCCCCCCCCCC(=O)NCC(COP(=O)([O-])OCC[N+](C)(C)C)OCC (stereo not given) | 4.32% (inactive) | – |
| CC1(C)CCC=[N+]1[O-] | 7.42% (inactive) | – |
| C#C[C@]1(O)CC[C@H]2[C@@H]3CCC4=Cc5oncc5CC4(C)[C@H]3CCC21C (stereo not given in full) | 25.1% (inactive) | – |
| N#C/C(=C\c1ccc(-c2cc(Cl)ccc2Cl)o1)C(=O)Nc1cccc2ncccc12 | -7.88% (inactive) | – |
| CCCCCCCCCCCCCCCCCC(=O)O | -10.4% (inactive) | – |
| CC(=O)c1ccc(OCC(=O)N2CCCCC2)cc1 | 6.76% (inactive) | – |
| O=C(c1ccc(OCCCc2cnc[nH]2)cc1)C1CC1 | 42% (inactive) | – |
| Cc1ccc(O)c(-n2nc3ccccc3n2)c1 | -7.72% (inactive) | – |
| O=C(c1ccc(Cl)cc1)N1CCN(c2ccc([N+](=O)[O-])c3ncccc23)CC1 | -0.851% (inactive) | – |
| O=C1CC[C@@H](C(=O)N2CSC[C@H]2C(=O)O)N1 ([pGlu]-[Thz]-OH) | 5.51% (inactive) | – |
| CO[C@@]1(NC(=O)Cc2cccs2)C(=O)N2C(C(=O)O)=C(COC(N)=O)CS[C@@H]21 | -0.875% (inactive) and -15% (inactive) | – |
| O=C(O)c1cc(=O)c2ccccc2[nH]1 | -5.82% (inactive) | – |
| CCCC1(C)C(C#N)(C#N)C1(C#N)C#N | – | 2.24 µM (active) |
